# Experiments:
# Assay in all cases: DAPPL (digital affinity profiling via proximity ligation, sequencing); 10 mM Tris-HCl pH 7.5, 50 mM NaCl, 1 mM DTT, 4% glycerol, room temperature, 30 min; GST-TFs on glutathione beads, 16-mer random dsDNA library, 0.1% formaldehyde crosslink after washing; high values mean tight binding
# Settings in all cases: protein: recombinant; tags: N-terminal GST; dsDNA, one strand shown
# [1] = biological target: T1, FLI1 (Homo sapiens, UniProt Q01543 1-452)
# T1 sequence: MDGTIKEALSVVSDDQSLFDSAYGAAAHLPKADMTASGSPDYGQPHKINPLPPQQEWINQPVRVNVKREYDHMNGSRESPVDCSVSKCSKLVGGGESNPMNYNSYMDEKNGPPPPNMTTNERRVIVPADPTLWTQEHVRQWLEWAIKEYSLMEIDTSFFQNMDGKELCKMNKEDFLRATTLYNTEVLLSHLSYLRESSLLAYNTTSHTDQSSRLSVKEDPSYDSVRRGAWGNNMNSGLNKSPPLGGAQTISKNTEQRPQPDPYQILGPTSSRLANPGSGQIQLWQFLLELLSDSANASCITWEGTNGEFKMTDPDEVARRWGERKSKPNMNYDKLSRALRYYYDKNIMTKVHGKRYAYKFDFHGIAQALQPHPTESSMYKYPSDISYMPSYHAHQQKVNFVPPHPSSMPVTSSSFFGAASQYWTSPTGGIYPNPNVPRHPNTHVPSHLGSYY
# Outline: (§1)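 Pools were built from human transcription factors expressed in yeast as GST fusions, captured on glutathione beads and DNA-barcoded, along with a tag-only sample. Incubation with 200 nmole of a 16-mer random double-stranded DNA library lasted 30 min at room temperature in Tris/NaCl/DTT/glycerol buffer, and was followed by washing, 0.1% formaldehyde crosslinking, proximity ligation, PCR amplification and Illumina NextSeq500 sequencing. Binding signal is the quotient of each hexamer's read frequency for a factor and its frequency for the tag-only sample.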
# [2] = biological target: T2, ELK1 (Homo sapiens, UniProt P19419 1-428)
# T2 sequence: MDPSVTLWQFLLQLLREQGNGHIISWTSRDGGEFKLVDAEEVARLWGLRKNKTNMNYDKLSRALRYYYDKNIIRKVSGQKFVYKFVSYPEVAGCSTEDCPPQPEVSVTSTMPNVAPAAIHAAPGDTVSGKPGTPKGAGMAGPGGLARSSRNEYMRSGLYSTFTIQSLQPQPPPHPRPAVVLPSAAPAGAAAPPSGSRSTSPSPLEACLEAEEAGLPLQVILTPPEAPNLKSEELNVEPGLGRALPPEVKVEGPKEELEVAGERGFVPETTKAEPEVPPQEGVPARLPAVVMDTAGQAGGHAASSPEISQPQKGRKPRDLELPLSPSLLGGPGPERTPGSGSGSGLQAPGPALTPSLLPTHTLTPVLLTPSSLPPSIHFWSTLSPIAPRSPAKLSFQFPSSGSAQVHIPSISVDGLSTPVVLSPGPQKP
# Outline: as §1
# [3] = biological target: T3, GABPA (Homo sapiens, UniProt Q06546 1-454)
# T3 sequence: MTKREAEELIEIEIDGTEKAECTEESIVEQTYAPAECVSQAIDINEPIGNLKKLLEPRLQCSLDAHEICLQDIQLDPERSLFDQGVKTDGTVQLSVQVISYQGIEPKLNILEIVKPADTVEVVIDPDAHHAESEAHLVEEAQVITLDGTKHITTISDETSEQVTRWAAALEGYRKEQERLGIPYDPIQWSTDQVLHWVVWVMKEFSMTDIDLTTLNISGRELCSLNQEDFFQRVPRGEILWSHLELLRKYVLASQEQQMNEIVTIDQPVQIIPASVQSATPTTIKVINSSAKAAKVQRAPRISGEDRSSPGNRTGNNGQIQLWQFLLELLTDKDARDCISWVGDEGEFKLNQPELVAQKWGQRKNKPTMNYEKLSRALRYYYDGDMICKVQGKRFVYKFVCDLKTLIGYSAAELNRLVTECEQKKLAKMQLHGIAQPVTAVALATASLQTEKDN
# Outline: as §1
# [4] = biological target: T4, ERG (Homo sapiens, UniProt P11308 1-479)
# T4 sequence: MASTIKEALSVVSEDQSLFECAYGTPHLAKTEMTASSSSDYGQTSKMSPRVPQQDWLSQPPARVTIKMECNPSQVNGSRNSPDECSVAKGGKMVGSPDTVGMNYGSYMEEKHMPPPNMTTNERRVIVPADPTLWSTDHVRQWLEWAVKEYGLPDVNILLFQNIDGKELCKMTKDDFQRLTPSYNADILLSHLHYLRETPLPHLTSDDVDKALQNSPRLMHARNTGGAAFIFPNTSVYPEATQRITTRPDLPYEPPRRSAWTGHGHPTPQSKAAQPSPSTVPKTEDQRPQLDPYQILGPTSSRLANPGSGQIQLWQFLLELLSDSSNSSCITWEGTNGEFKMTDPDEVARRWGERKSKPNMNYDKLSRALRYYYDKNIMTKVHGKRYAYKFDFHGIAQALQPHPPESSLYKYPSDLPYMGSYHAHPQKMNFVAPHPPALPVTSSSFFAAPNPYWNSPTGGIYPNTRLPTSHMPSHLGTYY
# Outline: as §1
# [5] = biological target: ELF1 (Homo sapiens, UniProt P32519 1-619)
# Outline: as §1
# [6] = biological target: T5, EHF (Homo sapiens, UniProt Q9NZC4 1-300)
# T5 sequence: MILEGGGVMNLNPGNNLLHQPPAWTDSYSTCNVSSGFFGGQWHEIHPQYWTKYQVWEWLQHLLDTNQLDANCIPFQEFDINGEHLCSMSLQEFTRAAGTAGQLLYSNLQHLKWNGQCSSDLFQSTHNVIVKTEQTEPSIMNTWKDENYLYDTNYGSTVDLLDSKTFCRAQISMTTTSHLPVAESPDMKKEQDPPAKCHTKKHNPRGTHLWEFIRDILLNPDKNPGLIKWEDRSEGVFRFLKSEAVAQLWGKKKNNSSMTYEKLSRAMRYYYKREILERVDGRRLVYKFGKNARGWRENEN
# Outline: as §1
# [7] = biological target: SPI1 (Homo sapiens, UniProt P17947 1-270)
# Outline: as §1
# [8] = biological target: SPIB (Homo sapiens, UniProt Q01892 1-262)
# Outline: as §1
# [9] = biological target: T6, ELK3 (Homo sapiens, UniProt P41970 1-407)
# T6 sequence: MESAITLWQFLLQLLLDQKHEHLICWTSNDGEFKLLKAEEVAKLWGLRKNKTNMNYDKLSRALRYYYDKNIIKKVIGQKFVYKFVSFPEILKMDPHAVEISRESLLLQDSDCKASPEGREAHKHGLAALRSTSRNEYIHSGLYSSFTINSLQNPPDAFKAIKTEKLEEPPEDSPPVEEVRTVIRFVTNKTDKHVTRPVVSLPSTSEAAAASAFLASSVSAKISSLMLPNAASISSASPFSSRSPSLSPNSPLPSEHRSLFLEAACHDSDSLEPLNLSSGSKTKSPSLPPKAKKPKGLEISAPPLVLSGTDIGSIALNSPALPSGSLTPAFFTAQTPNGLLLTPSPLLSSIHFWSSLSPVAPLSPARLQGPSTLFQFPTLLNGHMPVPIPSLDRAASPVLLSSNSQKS
# Outline: as §1
# [10] = biological target: ETV5 (Homo sapiens, UniProt P41161 1-510)
# Outline: as §1
# [11] = biological target: T7, ELF3 (Homo sapiens, UniProt P78545 1-371)
# T7 sequence: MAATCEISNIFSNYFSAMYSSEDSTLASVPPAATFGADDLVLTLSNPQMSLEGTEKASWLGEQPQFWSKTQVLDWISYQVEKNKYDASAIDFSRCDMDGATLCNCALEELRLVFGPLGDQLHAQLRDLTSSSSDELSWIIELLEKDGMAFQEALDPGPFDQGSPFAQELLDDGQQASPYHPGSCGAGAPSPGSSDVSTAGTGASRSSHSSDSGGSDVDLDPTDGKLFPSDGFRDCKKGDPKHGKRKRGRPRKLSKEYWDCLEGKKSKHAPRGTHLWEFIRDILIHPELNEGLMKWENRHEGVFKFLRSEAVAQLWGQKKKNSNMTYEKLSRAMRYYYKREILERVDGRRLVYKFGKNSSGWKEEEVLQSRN
# Outline: as §1
# [12] = biological target: ETV1 (Homo sapiens, UniProt P50549 1-477)
# Outline: as §1
# [13] = biological target: T8, ERF (Homo sapiens, UniProt P50548 1-548)
# T8 sequence: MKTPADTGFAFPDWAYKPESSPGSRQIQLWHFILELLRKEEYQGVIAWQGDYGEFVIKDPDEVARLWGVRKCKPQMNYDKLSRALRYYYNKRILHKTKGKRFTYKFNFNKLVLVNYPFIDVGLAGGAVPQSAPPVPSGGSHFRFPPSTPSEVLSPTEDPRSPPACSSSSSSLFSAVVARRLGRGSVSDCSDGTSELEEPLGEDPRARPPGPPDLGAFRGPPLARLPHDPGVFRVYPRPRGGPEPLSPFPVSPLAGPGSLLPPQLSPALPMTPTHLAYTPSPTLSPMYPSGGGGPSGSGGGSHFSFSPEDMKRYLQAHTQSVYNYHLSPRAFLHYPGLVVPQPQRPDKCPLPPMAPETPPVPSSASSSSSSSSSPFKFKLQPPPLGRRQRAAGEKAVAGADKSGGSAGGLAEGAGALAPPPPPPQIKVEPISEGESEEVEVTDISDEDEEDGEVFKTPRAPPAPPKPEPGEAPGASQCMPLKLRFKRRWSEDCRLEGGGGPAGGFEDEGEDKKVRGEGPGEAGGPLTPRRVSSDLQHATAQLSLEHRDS
# Outline: as §1
# [14] = biological target: T9, ETV3L (Homo sapiens, UniProt Q6ZN32 1-361)
# T9 sequence: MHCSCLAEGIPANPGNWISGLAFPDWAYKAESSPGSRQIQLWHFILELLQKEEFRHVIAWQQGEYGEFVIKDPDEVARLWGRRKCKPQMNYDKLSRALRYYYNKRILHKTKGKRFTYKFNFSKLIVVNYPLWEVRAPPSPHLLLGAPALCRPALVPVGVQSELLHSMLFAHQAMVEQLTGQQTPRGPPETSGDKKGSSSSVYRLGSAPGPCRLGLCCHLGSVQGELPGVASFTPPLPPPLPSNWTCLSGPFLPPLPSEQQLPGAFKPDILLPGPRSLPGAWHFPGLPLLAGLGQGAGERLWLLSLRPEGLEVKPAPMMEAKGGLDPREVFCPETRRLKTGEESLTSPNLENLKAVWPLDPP
# Outline: as §1
# [15] = biological target: T10, ETS2 (Homo sapiens, UniProt P15036 1-469)
# T10 sequence: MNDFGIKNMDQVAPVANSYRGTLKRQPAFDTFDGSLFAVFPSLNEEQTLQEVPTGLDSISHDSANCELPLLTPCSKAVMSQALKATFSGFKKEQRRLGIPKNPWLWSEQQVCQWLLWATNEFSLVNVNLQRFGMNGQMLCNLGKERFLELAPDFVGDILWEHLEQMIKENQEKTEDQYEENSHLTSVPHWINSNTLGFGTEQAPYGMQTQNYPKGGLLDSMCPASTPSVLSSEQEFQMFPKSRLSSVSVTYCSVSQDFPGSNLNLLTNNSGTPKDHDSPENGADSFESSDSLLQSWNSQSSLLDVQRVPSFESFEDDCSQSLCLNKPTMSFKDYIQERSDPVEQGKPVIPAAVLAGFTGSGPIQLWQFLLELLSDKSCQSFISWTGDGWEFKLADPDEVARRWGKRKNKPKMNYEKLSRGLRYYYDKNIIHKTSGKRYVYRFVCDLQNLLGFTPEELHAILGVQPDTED
# Outline: as §1
# [16] = biological target: T11, ETV7 (Homo sapiens, UniProt Q9Y603 1-341)
# T11 sequence: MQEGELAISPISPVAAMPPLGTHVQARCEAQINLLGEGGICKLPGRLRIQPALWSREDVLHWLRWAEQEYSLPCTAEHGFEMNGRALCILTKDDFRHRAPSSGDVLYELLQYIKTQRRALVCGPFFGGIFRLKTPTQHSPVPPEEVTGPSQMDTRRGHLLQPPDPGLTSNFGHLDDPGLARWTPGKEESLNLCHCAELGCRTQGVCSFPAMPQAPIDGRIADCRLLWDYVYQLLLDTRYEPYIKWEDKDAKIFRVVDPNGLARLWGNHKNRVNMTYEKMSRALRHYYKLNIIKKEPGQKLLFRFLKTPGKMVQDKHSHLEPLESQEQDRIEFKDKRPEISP
# Outline: as §1
# [17] = biological target: T12, ETV3 (Homo sapiens, UniProt P41162-2 1-143)
# T12 sequence: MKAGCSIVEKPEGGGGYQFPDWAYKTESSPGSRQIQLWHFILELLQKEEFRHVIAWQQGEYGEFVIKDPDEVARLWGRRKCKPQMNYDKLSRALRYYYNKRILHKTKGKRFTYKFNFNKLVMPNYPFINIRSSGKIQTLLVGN
# Outline: as §1
# [18] = biological target: ETV6 (Homo sapiens, UniProt P41212 1-452)
# Outline: as §1
# Chain of SPIB (Q01892 whole entry): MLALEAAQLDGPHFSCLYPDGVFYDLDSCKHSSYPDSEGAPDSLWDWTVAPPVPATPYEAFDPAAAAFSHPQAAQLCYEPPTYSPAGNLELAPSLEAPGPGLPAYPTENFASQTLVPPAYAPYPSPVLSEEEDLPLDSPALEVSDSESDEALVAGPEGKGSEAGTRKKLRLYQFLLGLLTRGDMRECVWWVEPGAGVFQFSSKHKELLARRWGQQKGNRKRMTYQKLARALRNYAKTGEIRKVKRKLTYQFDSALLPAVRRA
# Chain of ETV1 (P50549 whole entry): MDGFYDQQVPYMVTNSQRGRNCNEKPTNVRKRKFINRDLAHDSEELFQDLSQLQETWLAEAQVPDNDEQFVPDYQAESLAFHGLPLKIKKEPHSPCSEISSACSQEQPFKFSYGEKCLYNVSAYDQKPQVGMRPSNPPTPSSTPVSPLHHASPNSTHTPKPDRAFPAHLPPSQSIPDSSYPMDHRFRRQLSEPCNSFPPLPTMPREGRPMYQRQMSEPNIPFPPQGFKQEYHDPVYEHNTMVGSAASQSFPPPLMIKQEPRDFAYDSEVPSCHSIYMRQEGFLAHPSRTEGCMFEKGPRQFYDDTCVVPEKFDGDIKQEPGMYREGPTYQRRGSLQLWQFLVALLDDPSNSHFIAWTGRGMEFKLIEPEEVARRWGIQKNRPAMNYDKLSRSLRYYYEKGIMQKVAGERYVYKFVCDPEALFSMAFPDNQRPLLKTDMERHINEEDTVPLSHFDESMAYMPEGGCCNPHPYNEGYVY
# Chain of ETV6 (P41212 whole entry): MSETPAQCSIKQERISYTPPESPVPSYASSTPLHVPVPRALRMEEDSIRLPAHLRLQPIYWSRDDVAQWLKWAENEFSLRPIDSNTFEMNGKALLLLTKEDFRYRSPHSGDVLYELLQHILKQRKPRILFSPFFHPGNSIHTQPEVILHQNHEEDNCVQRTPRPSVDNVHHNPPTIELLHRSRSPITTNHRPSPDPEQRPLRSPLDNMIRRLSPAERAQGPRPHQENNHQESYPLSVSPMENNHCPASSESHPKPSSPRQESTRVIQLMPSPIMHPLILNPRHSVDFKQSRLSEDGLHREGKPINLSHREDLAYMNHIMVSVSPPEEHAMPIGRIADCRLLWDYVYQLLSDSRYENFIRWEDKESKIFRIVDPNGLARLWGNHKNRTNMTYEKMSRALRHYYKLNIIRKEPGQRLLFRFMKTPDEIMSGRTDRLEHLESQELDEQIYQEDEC
# Chain of ETV5 (P41161 whole entry): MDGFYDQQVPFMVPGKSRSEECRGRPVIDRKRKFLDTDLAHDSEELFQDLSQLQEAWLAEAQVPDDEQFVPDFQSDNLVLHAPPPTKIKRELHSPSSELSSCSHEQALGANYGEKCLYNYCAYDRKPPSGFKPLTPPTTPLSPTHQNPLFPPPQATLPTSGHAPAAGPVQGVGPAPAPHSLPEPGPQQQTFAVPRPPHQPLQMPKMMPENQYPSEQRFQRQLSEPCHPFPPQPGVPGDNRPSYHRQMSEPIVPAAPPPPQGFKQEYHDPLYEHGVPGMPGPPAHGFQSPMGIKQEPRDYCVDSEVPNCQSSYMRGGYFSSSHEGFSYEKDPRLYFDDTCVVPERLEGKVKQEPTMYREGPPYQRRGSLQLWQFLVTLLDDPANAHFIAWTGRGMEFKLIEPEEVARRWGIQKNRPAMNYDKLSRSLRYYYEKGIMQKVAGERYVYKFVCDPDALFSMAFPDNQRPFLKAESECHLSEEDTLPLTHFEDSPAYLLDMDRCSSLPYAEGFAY
# Chain of ELF1 (P32519 whole entry): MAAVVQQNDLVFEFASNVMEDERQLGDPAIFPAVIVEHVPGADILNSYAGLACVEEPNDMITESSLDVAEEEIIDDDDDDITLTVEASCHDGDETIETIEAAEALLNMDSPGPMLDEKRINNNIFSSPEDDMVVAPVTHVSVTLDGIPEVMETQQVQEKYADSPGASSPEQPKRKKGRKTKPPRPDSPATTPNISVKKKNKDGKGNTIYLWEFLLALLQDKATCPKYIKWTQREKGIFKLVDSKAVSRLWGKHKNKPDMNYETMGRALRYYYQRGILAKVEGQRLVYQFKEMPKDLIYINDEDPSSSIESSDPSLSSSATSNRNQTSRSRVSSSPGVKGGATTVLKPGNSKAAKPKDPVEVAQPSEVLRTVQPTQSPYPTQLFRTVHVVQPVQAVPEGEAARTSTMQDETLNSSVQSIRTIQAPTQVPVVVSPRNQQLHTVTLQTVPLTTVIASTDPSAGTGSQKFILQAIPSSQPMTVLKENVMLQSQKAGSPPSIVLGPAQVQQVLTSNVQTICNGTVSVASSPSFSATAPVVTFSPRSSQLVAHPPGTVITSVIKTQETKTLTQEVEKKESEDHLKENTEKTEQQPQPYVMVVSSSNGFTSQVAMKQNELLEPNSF
sequence,measurement,setting,value
AGTGGT,binding signal,[1],"1.04 fold enrichment (6-mer frequency, TF over GST control)"
same,binding signal,[2],"1.03 fold enrichment (6-mer frequency, TF over GST control)"
same,binding signal,[3],"1.09 fold enrichment (6-mer frequency, TF over GST control)"
same,binding signal,[4],"1.06 fold enrichment (6-mer frequency, TF over GST control)"
same,binding signal,[5],"1.06 fold enrichment (6-mer frequency, TF over GST control)"
same,binding signal,[6],"1.11 fold enrichment (6-mer frequency, TF over GST control)"
same,binding signal,[7],"1.42 fold enrichment (6-mer frequency, TF over GST control)"
same,binding signal,[8],"1.22 fold enrichment (6-mer frequency, TF over GST control)"
same,binding signal,[9],"1.15 fold enrichment (6-mer frequency, TF over GST control)"
same,binding signal,[10],"1.14 fold enrichment (6-mer frequency, TF over GST control)"
same,binding signal,[11],"1.01 fold enrichment (6-mer frequency, TF over GST control)"
same,binding signal,[12],"1.02 fold enrichment (6-mer frequency, TF over GST control)"
same,binding signal,[13],"1.14 fold enrichment (6-mer frequency, TF over GST control)"
same,binding signal,[14],"1.06 fold enrichment (6-mer frequency, TF over GST control)"
same,binding signal,[15],"1.12 fold enrichment (6-mer frequency, TF over GST control)"
same,binding signal,[16],"1.14 fold enrichment (6-mer frequency, TF over GST control)"
same,binding signal,[17],"1.09 fold enrichment (6-mer frequency, TF over GST control)"
same,binding signal,[18],"1.11 fold enrichment (6-mer frequency, TF over GST control)"
